Here are results for 40 compounds from PubChem BioAssay.

Active and inactive are the calls of the source. The rule behind the calls is not given here.

This experiment deals with Aerobactin synthetase IucA (Klebsiella pneumoniae hvKP1). As to the kind of experiment: IucA enzyme inhibition, primary screen, biochemical, Spectrum library (AID 1346200).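 Note: 100% = wells without compound and 0% = wells lacking enzyme.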 To be noted: malachite green pyrophosphate, A620, at 8 µM, stronger effect = lower value.
In the case of `CCCCCN=C(N)N/N=C/c1c[nH]c2ccc(OC)cc12`, the activity remaining was 108% (inactive).

`COc1cc(C(=O)O[C@H]2CC[C@@]3(C)[C@@H]4CC[C@H]5[C@]6(O)C[C@H](O)[C@@]7(O)[C@@H](CN8C[C@@H](C)CC[C@H]8[C@@]7(C)O)[C@]6(O)C[C@@]53OC24O)cc(OC)c1OC`: the activity remaining was 123% (inactive).

For the compound `O=c1c(O)c(-c2ccc(O)cc2)oc2ccccc12`, the activity remaining was 104% (inactive).

Consider `COc1ccc2oc3ccccc3c(=O)c2c1`, for which the activity remaining is 106% (inactive).

`CCCCCCCCCCCCCCCCCCOCC(O)CO` (stereo not given): the activity remaining is 104% (inactive).

Consider `CN(C)CCOC(=O)C(c1ccccc1)C1(O)CCCC1` (stereo not given), for which the activity remaining was 115% (inactive).

For `CC1(C)S[C@@H]2[C@H](NC(=O)COc3ccccc3)C(=O)N2[C@H]1C(=O)O`, the activity remaining is 96.2% (inactive).

Turning to `CC(C)CCCC(C)C1CCC2C3CC[C@H]4C[C@@H](O)CC[C@]4(C)C3CC[C@]12C` (stereo not given in full), the activity remaining is 109% (inactive).

For the compound `COc1cc2ccc(=O)oc2c(OC)c1OC`, the activity remaining is 124% (inactive).

Take `COc1cc(C)c2c(c1C=O)Oc1c(c(C)c(O)c3c1C(O)OC3=O)OC2=O` (stereo not given): the activity remaining is 114% (inactive).

In the case of `O=c1c2cc(O)c(O)cc2oc2cc(O)c(C3O[C@H](CO)[C@H](O)[C@@H](O)[C@H]3O)c(O)c12` (stereo not given in full), the activity remaining was 93.6% (inactive).

On to `COc1ccc(NS(=O)(=O)c2ccc(N)cc2)nn1`, for which the activity remaining is 111% (inactive).

Take `Cc1ccc(O)cc1`: the activity remaining was 102% (inactive).

Take `COc1ccccc1-c1coc2cc(OC)c(OC)c(OC)c2c1=O`: the activity remaining was 116% (inactive).

Consider `O=C(O)CCCCC1CCSS1` (stereo not given), for which the activity remaining was 103% (inactive).

As to `CC(=O)c1cc2c(cc1O)OC(C)(C)C=C2`, the activity remaining was 96.6% (inactive).

Regarding `CC(=O)OCC(=O)[C@@]1(O)CCC2C3CCC4=CC(=O)CC[C@]4(C)C3C(=O)C[C@@]21C` (stereo not given in full), the activity remaining was 120% (inactive).

Take `Nc1c2ccccc2nc2ccccc12` (tested in a mixture with another compound): the activity remaining was 112% (inactive).

Consider `CCCCN1CCCCC1C(=O)Nc1c(C)cccc1C` (stereo not given), for which the activity remaining is 103% (inactive).

On to `CCOC(=O)OC(C)OC(=O)C1N2C(=O)C(NC(=O)[C@H](N)c3ccccc3)C2SC1(C)C` (stereo not given in full), for which the activity remaining was 104% (inactive).

`CC1(C)CC23C(=O)CCC(O)C2(C)CCC13` (stereo not given): the activity remaining is 113% (inactive).

For the compound `CC(C)C1CCC(C(=O)N[C@@H](Cc2ccccc2)C(=O)O)CC1` (stereo not given in full), the activity remaining is 118% (inactive).

As to `NC(=O)c1ccc[n+]([C@@H]2O[C@H](COP(=O)([O-])OP(=O)(O)OC[C@H]3O[C@@H](n4cnc5c(N)ncnc54)[C@H](O)[C@@H]3O)[C@@H](O)[C@H]2O)c1`, the activity remaining was 108% (inactive).

In the case of `CC(=O)O[C@H]1CC[C@@]2(C)C(C[C@@H](OC(C)=O)[C@]3(C)C2CC[C@@]2(C)[C@H](c4ccoc4)OC(=O)[C@H]4O[C@]423)C1(C)C` (stereo not given in full), the activity remaining was 82.9% (inactive).

Take `Cc1cccc(C)c1NC(=O)C1CCCCN1C` (stereo not given): the activity remaining was 123% (inactive).

For `CC(C)CCCC(C)C1CCC2C3CC(=O)[C@H]4C[C@@H](O)CC[C@]4(C)C3CC[C@]12C` (stereo not given in full), the activity remaining is 121% (inactive).

In the case of `CCC(C(N)=O)c1ccccc1` (stereo not given), the activity remaining is 119% (inactive).

For `CC(NCCC(c1ccccc1)c1ccccc1)c1ccccc1` (stereo not given), the activity remaining is 104% (inactive).

As to `COc1ccc2c(c1)OC/C(=C\c1ccc(OC)c(O)c1)C2=O`, the activity remaining is 120% (inactive).

Turning to `CC[C@H]1OC(=O)[C@H](C)[C@@H](O[C@H]2C[C@@](C)(OC)[C@@H](O)[C@H](C)O2)[C@H](C)[C@@H](O[C@@H]2O[C@H](C)C[C@H](N(C)C)[C@H]2O)[C@](C)(O)C[C@@H](C)[C@@H]2N[C@@H](COCCOC)O[C@H]([C@H]2C)[C@]1(C)O`, the activity remaining was 117% (inactive).

Consider `CN[C@@H]1C(OC2[C@H](O[C@H]3[C@H](O)[C@@H](O)[C@H](N=C(N)N)[C@@H](O)[C@@H]3N=C(N)N)OC(C)[C@]2(O)CO)OC(CO)C(O)C1O` (stereo not given in full), for which the activity remaining is 111% (inactive).

Take `CC1(C)O[C@@H]2[C@@H](CO[C@@]3(COS(N)(=O)=O)OC(C)(C)O[C@@H]23)O1`: the activity remaining is 115% (inactive).

Turning to `CC1(C)C2CC[C@]3(C)C(C(=O)C=C4[C@H]5C[C@@](C)(C(=O)O)CC[C@]5(C)CC[C@]43C)[C@@]2(C)CC[C@@H]1O` (stereo not given in full), the activity remaining was 109% (inactive).

With `Oc1c(I)cc(Cl)c2cccnc12`, the activity remaining is 126% (inactive).

As to `C=C1C(N)CC2CC1C2(C)C` (stereo not given), the activity remaining was 96.6% (inactive).

With `O=C1C=CC(=C(c2ccc(O)cc2)c2ccc(O)cc2)C=C1`, the activity remaining is 105% (inactive).

Regarding `CC1(C)C(=O)C=C[C@@]2(C)C1C=C[C@]1(C)C2CC[C@@]2(C)[C@H](c3ccoc3)OC(=O)C3OC321` (stereo not given in full), the activity remaining is 102% (inactive).

For the compound `CC(C1OC(C)(C)C(O)C1O)[C@@H]1CC[C@]2(C)C3=CCC4C(C)(C)C(=O)CC[C@]4(C)C3CC[C@@]12C` (stereo not given in full), the activity remaining is 111% (inactive).

Take `NS(=O)(=O)c1cc2c(cc1Cl)NC(CSCc1ccccc1)=NS2(=O)=O`: the activity remaining is 113% (inactive).

Consider `C=C(C)[C@H]1COc2cc3oc(=O)ccc3cc2O1`, for which the activity remaining is 118% (inactive).
